Assay results reported in PubChem BioAssay (NCATS).
Records with an inconclusive call do not appear. Active and inactive are the calls of the source. Calls follow the shape of the dose curve; as a rule, active = well fitted curve in the direction sought with a large enough effect; inconclusive = small, poorly fitted or top-dose-only effect, or another doubt; inactive = no such curve, though single readings can be large; an effect the other way counts as inactive or inconclusive.

Tests used:
[1] = qHTS to identify inhibitors of the type 1 interferon - major histocompatibility complex class I in skeletal muscle: primary screen against the NCATS Pharmaceutical Collection (AID 1347407);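 also: luminescence of HiBiT knocked into endogenous HLA-B as interferon-induced MHC class I level; % is scaled to controls: 0 for no effect and ±100 for the full control effect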
How it was run: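 Luminescence from HiBiT-tagged endogenous HLA-B*08:01 served as the read-out of IFN-beta-induced MHC class I in CRISPR-engineered C25cl48 myoblasts. Cells received 4 ng/ml IFN-beta plus compound (high final 46 uM, […]) for 24 h.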

[2] = target: Protein phosphatase 1D (Homo sapiens) (UniProt O15297); experiment: RapidFire Mass Spectrometry qHTS Assay for Modulators of WT P53-Induced Phosphatase 1 (WIP1) (AID 1347424);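 also: series mostly up to about 63 µM; plate controls were DMSO wells for no effect and GSK830371 inhibitor control at 10 µM for full effect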
Chain of Protein phosphatase 1D (Homo sapiens) (O15297 whole entry, looked up): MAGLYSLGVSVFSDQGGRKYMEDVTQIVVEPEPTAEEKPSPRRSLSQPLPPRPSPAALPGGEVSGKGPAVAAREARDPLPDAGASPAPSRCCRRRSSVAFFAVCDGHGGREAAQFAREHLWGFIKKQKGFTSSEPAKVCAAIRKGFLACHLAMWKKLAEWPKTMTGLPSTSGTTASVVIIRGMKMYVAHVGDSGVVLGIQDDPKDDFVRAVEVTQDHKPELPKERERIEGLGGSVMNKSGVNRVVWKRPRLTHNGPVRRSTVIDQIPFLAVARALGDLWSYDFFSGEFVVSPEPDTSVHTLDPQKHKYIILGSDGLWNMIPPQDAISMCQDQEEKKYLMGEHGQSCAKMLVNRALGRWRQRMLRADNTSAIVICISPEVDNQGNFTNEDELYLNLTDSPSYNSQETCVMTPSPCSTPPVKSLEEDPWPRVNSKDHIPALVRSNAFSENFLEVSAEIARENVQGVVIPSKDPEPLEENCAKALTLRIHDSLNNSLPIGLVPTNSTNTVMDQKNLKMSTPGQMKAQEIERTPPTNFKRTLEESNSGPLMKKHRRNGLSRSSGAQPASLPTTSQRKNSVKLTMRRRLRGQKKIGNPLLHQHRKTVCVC
How it was run: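 RapidFire MS readout of dephosphorylated VEPPL-S-QETFS product, with 1 uM isotope-labelled peptide standard. Reaction: 10 nM WIP1, 2 uM phosphopeptide substrate, 5 min, room temperature, after 1 h compound preincubation; stopped with 0.5% formic acid.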

[3] = target: Protein phosphatase 1D (Homo sapiens) (UniProt O15297); experiment: Rhodamine-PBP qHTS Assay for Modulators of WT P53-Induced Phosphatase 1 (WIP1) (AID 1347425); also: % of control where 0% means no effect
How it was run: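 The read-out is the change in Rhodamine-PBP fluorescence (f1 - f0, ex 525/em 598 nm) as Pi is released, read each minute for 11 min. Final reaction: 5 nM WIP1, 10 uM phosphopeptide VEPPL-pS-QETFS, 10 uM Rh-PBP, 50 mM Tris-HCl pH 7.5, 30 mM MgCl2. Compound was preincubated with enzyme for 1 hour at room temperature.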

[4] = Primary qHTS for inhibitors of La Crosse Virus (LACV) - induced cell death in SH-SY5Y cells (AID 1508616);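 also: top concentration of the series differs between compounds; 0% = infected DMSO wells and 100% = uninfected DMSO wells; higher means more rescue of cells from virus-induced death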
How it was run: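 SH-SY5Y, 6000 cells/well; cpd via pin tool in DMSO; LACV 0.01 MOI; 6 d 37C 5% CO2; ATPLite, 5 min RT; luminescence normalized to ±virus DMSO controls.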

Cc1nc(-c2ccc(Cl)cc2)oc1COC(C)(C)C(=O)O
inactive: Potency [1] | Potency [2] | outcome [3] | outcome [4]

COc1ccc(C(=O)c2ccccc2O)c(O)c1
inactive: Potency [1] | Potency [2] | outcome [3] | outcome [4]

CC(C)(C)NC[C@H](O)COc1cccc2c1CCCC2=O
inactive: Potency [1] | Potency [2] | outcome [3] | outcome [4]

CCCCOC(=O)CC(CC(=O)OCCCC)(OC(C)=O)C(=O)OCCCC
inactive: Potency [1] | Potency [2] | outcome [3] | outcome [4]

C[N+]12CCC(CC1)C(OC(=O)C(O)(c1ccccc1)c1ccccc1)C2 (stereo not drawn)
inactive: Potency [1] | Potency [2] | outcome [3] | outcome [4]

NCc1ccccc1Sc1ccccc1CO
inactive: Potency [1] | Potency [2] | outcome [3] | outcome [4]

C=C[C@@]1(C)CC(=O)[C@]2(O)[C@@]3(C)[C@@H](O)CCC(C)(C)[C@@H]3[C@H](O)[C@H](OC(C)=O)[C@@]2(C)O1
inactive: Potency [1] | Potency [2] | outcome [3] | outcome [4]

Cc1cc2c(OCC(CNC(C)(C)C)OC(=O)c3ccccc3)cccc2[nH]1 (stereo not drawn)
inactive: Potency [1] | Potency [2] | outcome [3] | outcome [4]

CC(C)CCCC(C)N (stereo not drawn)
inactive: Potency [1] | Potency [2] | outcome [3] | outcome [4]

Nc1nc(-c2ccccc2)c(Br)c(=O)[nH]1
inactive: Potency [1] | Potency [2] | outcome [3] | outcome [4]

N=C(N)N1CCc2ccccc2C1
inactive: activity change, negative = inhibition [1] -4.74% [at 3.83 µM] | activity change, negative = inhibition [2] -1.79% [at 6.17 µM] | activity change, negative = inhibition [3] -1.93% [at 4.81 µM] | activity change [4] -3.22% [at 0.431 µM]

CC(C)NCC(O)c1ccc2ccccc2c1 (stereo not drawn)
inactive: Potency [1] | Potency [2] | outcome [3] | outcome [4]
